Test results as given in PubChem BioAssay (Tox21).
Inconclusive results are not listed. Calls of active or inactive are those of the source. Unless noted, calls come from the whole dose curve; as a rule, active = well fitted curve in the direction sought with a large enough effect in the repeat runs; inconclusive = weak or mixed curves; inactive = no such curve, though single readings can be large; an effect the other way counts as inactive or inconclusive.

Assays:
[1] = A CellTox Green Cytotoxicity Assay to monitor cytotoxicity in HEK293 cells - 16 hour (AID 1224888); note: nearly all actives have a fitted effect of over 35% in size
Summary of the method: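 Fluorescence intensity, read at 0, 8, 16, 24, 32 and 40 h of compound treatment, reflected dye binding to DNA of dead HEK293 cells; compounds (23 nL, DMSO) were added 5 h after plating cells with reagent.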

[2] = qHTS RealTime-Glo MT Cell Viability Assay in HepG2 cells - 0 hour (AID 1224889); note: nearly all actives have a fitted effect of over 50% in size
Summary of the method: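 qHTS, HepG2, 600 cells/well, RealTime-Glo (NanoLuc + prosubstrate) added with cells; 5 h preincubation; DMSO compound addition; 37 C; luminescence at 0/8/16/24/32/40 h.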

[3] = A CellTox Green Cytotoxicity Assay to monitor cytotoxicity in HepG2 cells - 8 hour (AID 1224890); note: nearly all actives have a fitted effect of over 45% in size
Summary of the method: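 Using 1536-well format, dye-containing HepG2 suspension was seeded, allowed 5 h at 37 C/5% CO2, dosed by pintool with compounds, positive and negative controls, and imaged for fluorescence across 40 h.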

[4] = qHTS assay to identify small molecule antagonists of the estrogen receptor alpha (ER-alpha) signaling pathway using the BG1 cell line in the presence of 0.1 nM 17-beta-estradiol - cell viability counter screen (AID 1259241); note: nearly all actives have a fitted effect of over 40% in size
Summary of the method: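 VM7Luc4E2 cells (endogenous ER-alpha, 4×ERE-luciferase), hormone-starved 5 days in charcoal-stripped FBS, were treated with compounds plus 0.1 nM 17beta-estradiol for 22 hr at 37C; viability read in same wells as CellTiter-Fluor live-cell protease fluorescence.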

[5] = qHTS assay to identify small molecule antagonists of the androgen receptor (AR) signaling pathway using the MDA cell line in the presence of 0.5 nM R1881 - cell viability counter screen (AID 1259242); note: nearly all actives have a fitted effect of over 45% in size
Summary of the method: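 Viability of MDA-kb2 cells was multiplexed with the luciferase AR readout; after 16 hr with compounds and R1881 at 0.5 nM final, CellTiter-Fluor fluorescence was recorded.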

[6] = biological target: Estrogen receptor (Homo sapiens) (UniProt P03372); assay: qHTS assay to identify small molecule antagonists of the estrogen receptor alpha (ER-alpha) signaling pathway using the BG1 cell line in the presence of 0.1 nM 17-beta-estradiol (AID 1259244); note: nearly all actives have a fitted effect of over 50% in size
Chain of Estrogen receptor (Homo sapiens) (P03372 whole entry, looked up): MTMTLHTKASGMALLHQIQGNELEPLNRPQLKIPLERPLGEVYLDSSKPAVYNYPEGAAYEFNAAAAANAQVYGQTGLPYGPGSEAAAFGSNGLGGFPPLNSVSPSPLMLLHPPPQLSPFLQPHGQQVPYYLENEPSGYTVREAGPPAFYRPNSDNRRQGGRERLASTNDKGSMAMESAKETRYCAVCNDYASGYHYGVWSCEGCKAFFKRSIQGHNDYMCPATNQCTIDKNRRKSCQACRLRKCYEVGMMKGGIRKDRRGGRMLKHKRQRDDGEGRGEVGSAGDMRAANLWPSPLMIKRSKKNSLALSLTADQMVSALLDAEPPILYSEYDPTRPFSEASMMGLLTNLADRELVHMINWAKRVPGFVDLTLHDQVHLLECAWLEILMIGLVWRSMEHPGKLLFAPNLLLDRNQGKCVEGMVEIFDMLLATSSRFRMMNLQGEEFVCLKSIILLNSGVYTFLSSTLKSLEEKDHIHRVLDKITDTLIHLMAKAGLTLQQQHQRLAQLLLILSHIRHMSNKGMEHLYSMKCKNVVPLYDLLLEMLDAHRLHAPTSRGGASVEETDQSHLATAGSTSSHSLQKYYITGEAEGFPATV
Summary of the method: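 Estradiol at 0.1 nM (final) stimulates the endogenous ER-alpha of VM7Luc4E2 cells carrying an ERE-driven luciferase; compounds are co-incubated 22 h at 37C and luciferase output quantified by luminescence.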

[7] = qHTS assay to identify small molecule phospholipidosis (PLD) inducers (AID 1259344; active = well fitted curve in the direction sought with a large enough effect; an effect the other way counts as inactive or inconclusive)
Summary of the method: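 HepG2 cells grown on collagen I take up LipidTOX Red while exposed to compound for 24 h; after fixation they are imaged at 20x and pit metrics are extracted.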

[8] = qHTS assay to identify small molecule HDAC inhibitors (AID 1259364);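 note: wild-type HCT-116 cells with endogenous class I/II HDAC activity; top concentration of the series differs between compounds; nearly all actives have a fitted effect of over 45% in size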
Summary of the method: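 Read-out: luminescence of HDAC-Glo I/II reagent, 30 min RT, reflecting class I/II deacetylase activity in whole HCT-116 cells pre-exposed 2 h to DMSO-dissolved compounds.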

[9] = qHTS assay to identify small molecule HDAC inhibitors - cell viability counter screen (AID 1259365); note: series mostly up to about 92 µM; nearly all actives have a fitted effect of over 50% in size
Summary of the method: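 Wild-type HCT-116 cells were seeded at 1,500 per well, incubated overnight at 37 C, then exposed to compounds in DMSO for 2hr. Viability was read by CellTiter-Glo luminescence after 30min at room temperature.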

[10] = qHTS assay to identify small molecule agonists of the sonic hedgehog signaling (Shh) pathway - cell viability counter screen (AID 1259366); note: nearly all actives have a fitted effect of over 50% in size
Summary of the method: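 NIH/3T3-derived 3T3 Gli1-Luc cells (stable Gli1-responsive firefly luciferase reporter) were seeded, rested 4 hr at 37 C/5% CO2, then exposed to compounds in DMSO for 24 hr; viability was read by CellTiter-Fluor fluorescence in the same wells.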

[11] = qHTS assay to identify small molecule antagonists of the sonic hedgehog signaling (Shh) pathway - cell viability counter screen (AID 1259367); note: nearly all actives have a fitted effect of over 55% in size
Summary of the method: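 After a 4 hr settling period, 3T3 Gli1-Luc cells were treated with DMSO-dissolved chemicals and conditioned medium, kept 24 hr at 37C in 5% CO2, and assayed for viability by CellTiter-Fluor fluorescence following 1 hr reagent incubation.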

[12] = qHTS assay to identify small molecule agonists of the sonic hedgehog signaling (Shh) pathway (AID 1259368; calls by dose curve; note: series mostly up to about 92 µM; nearly all actives have a fitted effect of over 15% in size)
Summary of the method: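 A Gli1 transcriptional response element controlled firefly luciferase in 3T3Gli1-Luc cells. Compounds and a positive control were added 4 hr after plating, and cells were incubated a further 24 hr at 37 C before luminescence detection.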

[13] = qHTS assay to identify small molecule antagonists of the sonic hedgehog signaling (Shh) pathway (AID 1259369; calls by dose curve; note: nearly all actives have a fitted effect of over 45% in size; note: potency is the fitted concentration of half-maximal effect)
Summary of the method: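 For antagonist detection, the reporter line received test compounds together with conditioned medium, incubated 24hr at 37 C, 5% CO2, then luminescence was recorded following 30min room-temperature luciferase reagent incubation.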

[14] = biological target: Estrogen receptor beta (Homo sapiens) (UniProt Q92731); assay: qHTS assay to identify small molecule agonists of the estrogen receptor beta (ER-beta) signaling pathway (AID 1259377; active = well fitted activation curve with a large enough effect in the signal ratio in the repeat runs, not every such curve was filed as active; the % refers to the signal ratio; note: potency is the fitted concentration of half-maximal effect)
Chain of Estrogen receptor beta (Homo sapiens) (Q92731 whole entry, looked up): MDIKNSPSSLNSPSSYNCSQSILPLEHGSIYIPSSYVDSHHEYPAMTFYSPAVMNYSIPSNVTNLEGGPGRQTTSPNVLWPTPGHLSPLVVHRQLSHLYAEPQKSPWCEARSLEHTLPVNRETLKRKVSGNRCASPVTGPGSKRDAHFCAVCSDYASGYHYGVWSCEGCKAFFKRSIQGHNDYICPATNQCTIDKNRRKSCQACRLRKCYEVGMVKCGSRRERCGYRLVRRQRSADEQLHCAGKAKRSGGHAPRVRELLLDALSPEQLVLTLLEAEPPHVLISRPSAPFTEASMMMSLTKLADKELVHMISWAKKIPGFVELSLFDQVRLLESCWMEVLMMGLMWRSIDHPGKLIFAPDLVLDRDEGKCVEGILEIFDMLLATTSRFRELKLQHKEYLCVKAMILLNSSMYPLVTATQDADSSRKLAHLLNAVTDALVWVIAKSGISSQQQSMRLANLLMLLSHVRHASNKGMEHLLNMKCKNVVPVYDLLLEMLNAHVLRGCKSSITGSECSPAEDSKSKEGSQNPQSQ
Summary of the method: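 ER-beta-UAS-bla HEK293T (GripTite) cells carrying a UAS-driven beta-lactamase reporter, in medium with 2% charcoal-stripped FBS, were exposed to compounds for 16 hr at 37C; LiveBLAzer B/G FRET substrate was then added and fluorescence read after 2 hours at room temperature.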

[15] = biological target: Estrogen receptor beta (Homo sapiens) (UniProt Q92731); assay: qHTS assay to identify small molecule antagonists of the estrogen receptor beta (ER-beta) signaling pathway (AID 1259378; active = well fitted inhibition curve with a large enough effect in the signal ratio in the repeat runs, not every such curve was filed as active; the % refers to the signal ratio)
Summary of the method: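 ER-beta-UAS-bla HEK293T (GripTite) cells in 2% charcoal-stripped FBS medium were preincubated 6 hr at 37C, dosed with compound, then stimulated with 1 nM E2 (final) for 16 hr; beta-lactamase reporter read by B/G FRET fluorescence after 2 hr substrate loading.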

[16] = qHTS assay to identify small molecule agonists of the androgen receptor (AR) signaling pathway in the presence of an antagonist - cell viability counter screen (AID 1259379);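 note: MDA-kb2 human breast cancer cells carrying an MMTV luciferase reporter; series mostly up to about 92 µM; nearly all actives have a fitted effect of over 25% in size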
Summary of the method: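 Seed MDA-kb2 at 3,000 cells/well; incubate 5 hr, 37C, 0% CO2. Add nilutamide to 3.0uM final, then pin compounds at 15 concentrations. Incubate 16 hr. Add CellTiter-Fluor at 15 hr, read fluorescence after 1 hr.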

[17] = qHTS assay to identify small molecule agonists of the estrogen receptor beta (ER-beta) signaling pathway - cell viability counter screen (AID 1259380); note: nearly all actives have a fitted effect of over 30% in size; note: potency is the fitted concentration of half-maximal effect
Summary of the method: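 CellTiter-Glo read, 30 min RT, same wells as bla assay; cells ER-beta-UAS-bla HEK293T; 16 hr compound, 37C; medium 2% charcoal-stripped FBS.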

[18] = qHTS assay to identify small molecule antagonists of the estrogen receptor beta (ER-beta) signaling pathway - cell viability counter screen (AID 1259382); note: series mostly up to about 92 µM; nearly all actives have a fitted effect of over 55% in size
Summary of the method: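 In this multiplexed counter screen, cells were seeded at 2,000 per well in medium with 2% charcoal-stripped FBS and incubated 6 hr before compound and 1nM final E2 were added. Sixteen hours later, ATP-based luminescence reported viability.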

[19] = biological target: Androgen receptor (Homo sapiens) (UniProt P10275); assay: qHTS assay to identify small molecule antagonists of the androgen receptor (AR) signaling pathway using the MDA cell line in the presence of 0.5 nM R1881 (AID 1259243); note: nearly all actives have a fitted effect of over 50% in size; note: potency is the fitted concentration of half-maximal effect
Chain of Androgen receptor (Homo sapiens) (P10275 whole entry, looked up): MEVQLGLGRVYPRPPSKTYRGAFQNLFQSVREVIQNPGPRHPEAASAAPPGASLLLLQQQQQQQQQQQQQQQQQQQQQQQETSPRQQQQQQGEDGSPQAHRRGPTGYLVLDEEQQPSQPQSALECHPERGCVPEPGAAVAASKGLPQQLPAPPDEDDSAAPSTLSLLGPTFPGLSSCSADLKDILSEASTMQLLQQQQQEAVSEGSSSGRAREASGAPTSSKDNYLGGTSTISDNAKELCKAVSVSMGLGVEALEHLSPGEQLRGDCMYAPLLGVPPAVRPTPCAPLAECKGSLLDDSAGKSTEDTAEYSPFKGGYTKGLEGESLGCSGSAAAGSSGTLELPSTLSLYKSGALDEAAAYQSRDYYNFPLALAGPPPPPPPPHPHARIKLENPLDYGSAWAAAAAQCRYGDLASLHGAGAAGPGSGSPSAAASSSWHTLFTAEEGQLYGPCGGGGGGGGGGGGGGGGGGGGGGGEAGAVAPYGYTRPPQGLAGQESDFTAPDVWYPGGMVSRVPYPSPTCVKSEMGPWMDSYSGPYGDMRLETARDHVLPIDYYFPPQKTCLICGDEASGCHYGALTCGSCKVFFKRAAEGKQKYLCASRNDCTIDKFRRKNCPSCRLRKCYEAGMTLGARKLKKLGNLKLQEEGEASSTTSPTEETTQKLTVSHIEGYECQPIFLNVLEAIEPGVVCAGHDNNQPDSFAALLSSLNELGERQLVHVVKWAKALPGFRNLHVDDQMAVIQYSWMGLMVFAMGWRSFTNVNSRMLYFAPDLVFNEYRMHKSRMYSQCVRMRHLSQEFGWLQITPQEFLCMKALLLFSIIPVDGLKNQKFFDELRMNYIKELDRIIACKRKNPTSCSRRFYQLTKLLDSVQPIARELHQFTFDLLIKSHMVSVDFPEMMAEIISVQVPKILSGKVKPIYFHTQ
Summary of the method: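 Reporter cells cultured without CO2 receive test chemicals, then 0.5 nM R1881 final; after 16 hr at 37C, ONE-Glo is added and light output recorded.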

[20] = biological target: Androgen receptor (Homo sapiens) (UniProt P10275); assay: qHTS assay to identify small molecule agonists of the androgen receptor (AR) signaling pathway in the presence of an antagonist (AID 1259381; calls by dose curve; note: nearly all actives have a fitted effect of over 15% in size)
Summary of the method: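 Test compounds at 15 concentrations were incubated for 16hr with MDA-kb2 reporter cells in presence of 3.0uM nilutamide (final). Signal: ONE-Glo luciferase luminescence.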

Measured: Potency

COc1cnc(NS(=O)(=O)c2ccc(N)cc2)nc1
not listed: [19] | [20]
inactive: all other assays above

CC(C)(C)NCC(O)COc1cccc2c1CCC(=O)N2 (centres undefined)
not listed: [6]
inactive: all other assays above

CC(=O)OC1CCC(C(C)(C)C)CC1 (centres undefined)
not listed: [7] | [14] | [15] | [18]
inactive: all other assays above

CC(=O)c1ccc(O)c(C(N)=O)c1
not listed: [6] | [7]
inactive: all other assays above

CCN1CCN(C(=O)N[C@@H](C(=O)N[C@@H]2C(=O)N3[C@@H]2SC(C)(C)[C@H]3C(=O)O)c2ccccc2)C(=O)C1=O
not listed: [17] | [19] | [20]
inactive: all other assays above

Nc1cc(S(=O)(=O)O)ccc1O
not listed: [7] | [8] | [14] | [15] | [18]
inactive: all other assays above

C/C(Cl)=C/CCl
not listed: [7]
inactive: all other assays above

CCCc1ncc(C(=O)O)s1
not listed: [6] | [7]
inactive: all other assays above

O=C(c1ccccc1)c1cccc(O)c1
active: [19] 27.7 µM | [14] 12.4 µM
not listed: [7] | [13] | [15]
inactive: all other assays above

O=C1CCCc2c(O)cccc21
not listed: [7] | [8] | [14] | [15]
inactive: all other assays above

CC(C)OC(=O)C(C(=O)OC(C)C)=C1SC=CS1
active: [13] 4.73 µM | [17] 18.8 µM
not listed: [6] | [14] | [15] | [20]
inactive: all other assays above

COc1cc(OC)cc(OC)c1
inactive: all assays above

C=C(C)C(=O)OCCCC
not listed: [6] | [7] | [12]
inactive: all other assays above

CSC(=O)c1cccc2nnsc12
active: [19] 15.4 µM
not listed: [7] | [14] | [15]
inactive: all other assays above

Cc1ccc(N)nc1
not listed: [7] | [12]
inactive: all other assays above

Cc1ccc2cccnc2c1
not listed: [7] | [8]
inactive: all other assays above

COC(=O)c1ccc(NC(C)=O)cc1OC
not listed: [7] | [14] | [15]
inactive: all other assays above

CCOC(=O)[C@H](CCc1ccccc1)N[C@H]1CS[C@H](c2cccs2)CN(CC(=O)O)C1=O
not listed: [8] | [14] | [15]
inactive: all other assays above

Cc1cc(=O)oc2cc(O[C@@H]3SC[C@@H](O)[C@H](O)[C@H]3O)ccc12
not listed: [7]
inactive: all other assays above

CN1CCN(C(=O)C2CCCCC2)CC1
not listed: [19] | [20]
inactive: all other assays above

CC(C)C(=O)Nc1cccc(C2CN3CCSC3=N2)c1 (centres undefined)
not listed: [7] | [8] | [13]
inactive: all other assays above

NNC(=O)OCc1ccccc1
not listed: [7]
inactive: all other assays above

CC12CCCC=C1C(=O)OC2=O (centres undefined)
not listed: [6] | [7] | [14] | [15]
inactive: all other assays above

COC(C)(C)CC(C)=O
not listed: [6] | [7] | [15]
inactive: all other assays above

CC(C)CC(O)Cc1ccccc1 (centres undefined)
not listed: [7] | [18]
inactive: all other assays above

C[n+]1ccccc1/C=N/O
not listed: [19] | [20]
inactive: all other assays above

Clc1ccc2c(c1)Nc1ccccc1S2
active: [19] 10.6 µM
not listed: [7] | [12] | [14] | [15]
inactive: all other assays above

CC(O)C(CO)C(C)O (centres undefined)
not listed: [7] | [18]
inactive: all other assays above
